Test results published in PubChem BioAssay (NCI).
The panel holds about 83,000 compounds, 20% with a hit somewhere; the sample as a whole holds those more often.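 How to read the values: 0–100, growth inhibition (40 = 60% inhibited); 0, no net growth; -100 to 0, cell death (-40 = 40% of starting cells died; -100 = all dead).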 Activity calls are given as the source filed them. How the source made its calls: active means growth percent below 10; inactive means the rest.

Test system: CCRF-CEM leukemia
Assay: NCI-60 one-dose screen, 48 h (100 = growth as untreated, 0 = no growth, -100 = all killed)
Settings: 10 µM unless noted

| Compound | growth |
| --- | --- |
| COc1ccc(NC(=O)CSc2nc3ccccc3c(=O)n2-c2ccccc2C(F)(F)F)c(OC)c1OC | 101% (inactive) |
| COc1ccc(C(=O)/C=C/c2cc(C(=O)c3cc(OC)c(OC)c(OC)c3)ccc2OC)cc1 | 5.61% (active) |
| COc1ccc(C(=O)/C=C/c2ccc(/C=C/c3cc(OC)c(OC)c(OC)c3)cc2)cc1 | 19.6% (inactive) |

Test system: MOLT-4 leukemia
Assay: as above
Settings: 10 µM unless noted

| Compound | growth |
| --- | --- |
| COc1ccc(C(=O)c2cc(OC)c(OC)c(OC)c2)cc1/C=C/C(=O)c1ccc(OC)c(OC)c1 | 12.8% (inactive) |
| COc1c(NC[C@H]2OC(O)[C@H](O)[C@@H](O)[C@@H]2O)c(=O)c1=O (some centres not stated) | 102% (inactive) |
| COc1cccc(/C=C/c2c(C(=O)O)cccc2[N+](=O)[O-])c1OC | 96.1% (inactive) |
| COc1ccc(OC)c(C(=O)c2oc3ccc(Br)cc3c2N)c1 | 19.4% (inactive) |
| Nc1c(C(=O)Nc2ccccc2)sc2nc3c(cc12)CN(Cc1ccccc1)CC3 | 92.3% (inactive) |
| CN=S(=O)(NC(=O)c1ccc(Cl)cc1Cl)c1ccc(Br)s1 (configuration not stated) | 93.3% (inactive) |
| CC(C)C[C@H](NC(=O)[C@H](Cc1ccccc1)n1ccc(N2CCCCC2)cc1=O)B(O)O | -2.84% (active) |
| COc1ccc(-c2cn[nH]c2-c2cc(OC)c3c(c2)OCO3)cc1 | 3.98% (active) |
| COc1ccccc1CNCCCN1C(=O)c2ccc3c4c(ccc(c24)C1=O)C(=O)N(CCCNCCCCNCCCCN)C3=O | 11.3% (inactive) |
| Nc1c(C(=O)c2ccc(F)cc2)sc2nc3c(cc12)CCCC3 | 66.6% (inactive) |
| COc1cccc(C2CC(=O)Nc3c2c(C)nn3-c2nc3ccccc3[nH]2)c1OC (configuration not stated) | -31% (active) |
| COc1ccc(NC(=O)CSc2nc3ccc(Cl)cc3c(=O)n2-c2ccccc2C(F)(F)F)c(OC)c1OC | 106% (inactive) |
| Cc1cc(C)c(NC(=O)c2sc3nc4c(cc3c2N)CN(Cc2ccccc2)CC4)c(C)c1 | 25% (inactive) |
| CC(C)[C@H](CO)Nc1nc(Nc2ccc(C(=O)NCCNS(=O)(=O)c3cccc4c(N(C)C)cccc34)c(Cl)c2)c2ncn(C(C)C)c2n1 | -12.1% (active) |
| COc1ccc(C(=O)c2cc(OC)c(OC)c(OC)c2)cc1/C=C/C(=O)c1ccc2c(c1)OCO2 | 2.27% (active) |
| Cc1ccc(Oc2nc3ccccc3cc2-c2nnc(Cn3c(COc4ccccc4)nc4ccccc43)o2)cc1 | -13.8% (active) |
| Nc1c(C(=O)Nc2ccccc2)sc2nc3c(cc12)CCCCC3 | 29.2% (inactive) |
| CC(C)C[C@H](NC(=O)Cn1ccc(NCc2ccccc2)cc1=O)B(O)O | -10.3% (active) |
| CC(C)(C)c1ccc(S(=O)(=O)Oc2ccc3c4c(c(=O)oc3c2)CCCCC4)cc1 | 54.7% (inactive) |
| COc1cc(-c2nc(-c3nc4ccccc4[nH]3)cc3c2[nH]c2ccccc23)cc(OC)c1OC | 44.3% (inactive) |

| Compound | growth |
| --- | --- |
| O=C(Nc1ccc(OCc2nnc(-c3ccc(Cl)cc3)o2)c(F)c1)Nc1ccc(Cl)c(Cl)c1 | 45.2% (inactive) |
| COc1ccc(/C=C/C(=O)c2ccc(B(O)O)cc2)cc1O | 82.3% (inactive) |
| COc1ccc(/C=C/C(=O)c2cc(OC)c(OC)c(OC)c2)cc1OCc1cn(Cc2ccc(F)cc2)nn1 | 58.1% (inactive) |
| CC(C)(C)OC(=O)N[C@@H](Cc1ccccc1)C(=O)N(Cc1ccccc1)C1(C(=O)NCc2ccccc2)CCN(Cc2ccccc2)CC1 | 7.74% (active) |
| COC(=O)c1cc(-c2cccs2)c(C#N)c(N)c1C#N | 98.1% (inactive) |
| CCN(CC)P(=O)(N(CC)CC)N(CCCSC/C=C(\C)CC/C=C(\C)CCC=C(C)C)CCCN1CCN(C)CC1 | 93.1% (inactive) |
| O=C(O)c1cccc([N+](=O)[O-])c1/C=C/c1ccccc1 | 97.7% (inactive) |
| Cc1ccc(C(=O)c2sc3nc4c(cc3c2N)CCCC4)c(C)c1 | 21.8% (inactive) |
| COc1cc(/C=C\c2cc(OC)c(OC)c(OC)c2)cc(N/C=C\C(=O)c2c[nH]c3ccccc23)c1OC | -29% (active) |
| COc1cc(C(=O)/C=C/c2cc(C(=O)c3cc(OC)c(OC)c(OC)c3)ccc2OC)ccc1N | 4.31% (active) |
| CC(C)C[C@H](NC(=O)[C@@H](Cc1ccccc1)n1ccc(Nc2ccccc2)cc1=O)B(O)O | -8.47% (active) |
| COc1ccc(Cn2c(SC)nc(=O)n(Cc3ccc(Cl)cc3)c2=O)cc1 | 95% (inactive) |
| COc1ccc(Cn2cc(COc3cc(/C=C/C(=O)c4cc(OC)c(OC)c(OC)c4)ccc3OC)nn2)cc1 | 82.3% (inactive) |
| O=c1oc2cc(OS(=O)(=O)c3ccccc3)c(Cl)cc2c2c1CCCCCC2 | 77.4% (inactive) |
| COc1ccc(-c2nc(-c3nc4ccc(F)cc4[nH]3)cc3c2[nH]c2ccccc23)cc1 | 22.5% (inactive) |
| COc1ccc(C2CC(=O)Nc3c2c(C)nn3-c2nc3ccccc3[nH]2)cc1OC (configuration not stated) | -31.5% (active) |
| COc1ccc(NC(=O)CSc2nc3ccccc3c(=O)n2-c2ccccc2C(F)(F)F)c(OC)c1OC | 107% (inactive) |
| COc1ccc(C(=O)/C=C/c2cc(C(=O)c3cc(OC)c(OC)c(OC)c3)ccc2OC)cc1 | 10.5% (inactive) |
| COc1ccc(C(=O)/C=C/c2ccc(/C=C/c3cc(OC)c(OC)c(OC)c3)cc2)cc1 | 9.62% (active) |
